# Data from ChEMBL document CHEMBL3988442, “University of Dundee, Small-Polar-MMV Screening Library” (2021).
# Screen size: about 48,000 compounds; about 13,000 (27%) showed an effect of 50% or more. Some of the results follow.
# Tested on: Wolbachia pipientis
# Assay: Anti-Wolbachia Cell-Based Screen
# Format: functional
# Parameters: scale not given: in the data most compounds retested in dose-response had high values
# Details: 5 µM
row,SMILES,Percent Effect [%]
1,O=C(NC[C@]12COC[C@H]1CN(Cc1ccncc1)C2)c1ccno1.O=C(O)C(F)(F)F.O=C(O)C(F)(F)F,-6.901
2,Cc1noc(C)c1CN1CCO[C@H]2[C@H](Oc3ccccn3)CC[C@@H]21.O=C(O)C(F)(F)F.O=C(O)C(F)(F)F,-5.059
3,O=C(c1ccno1)N1CC[C@@H]2CN(C3CCOCC3)CCO[C@@H]2C1,85.56
4,CSc1ncc(CN2C[C@H]3CC[C@@H]2CN(C2CCOCC2)C3)cn1,-8.939
5,c1cnc(Nc2ccc(C3CCCCN3)cn2)cn1 (stereo not given),123.5
6,Cc1nccc([C@@H]2C[C@@H]3CCN(Cc4cccs4)C[C@H]3O2)n1,0.9996
7,CCc1cc(CNCc2ccccc2N(C)C2CCN(C)CC2)on1,10.76
8,O=C(O)C(F)(F)F.O=C(O)C(F)(F)F.O=S(=O)(C1CC1)N1CCC2(CCCN(Cc3ccccn3)C2)C1 (stereo not given),113.2
9,COCCN1C(=O)C2(CCN(CC3CC3)CC2)c2ccccc21.O=C(O)C(F)(F)F,100.2
10,Cc1nc(C2(NCC(=O)NC(=O)NCC(F)(F)F)CCCCC2)no1,132.3
11,CN1CCN(C[C@@H]2OC[C@H]3CN(Cc4ccncc4)CC[C@H]32)CC1,117.8
12,CCN1CCC2(COCc3c(C)nc(N(C)C)nc32)C1 (stereo not given),108.4
13,CN(C)CCN1CCCC12CCCN(C(=O)c1cccnc1)C2.O=C(O)C(F)(F)F.O=C(O)C(F)(F)F (stereo not given),118
14,Cc1cccc(CO[C@@H]2C[C@H]3CN(c4ncccn4)CCN3C2)n1.O=C(O)C(F)(F)F.O=C(O)C(F)(F)F.O=C(O)C(F)(F)F,-11.39
15,Cc1cc(CN2C[C@@H]3COC[C@]3(COCC(=O)N(C)C)C2)no1,104.2
16,CC(C)=CCN1C(=O)[C@H]2CC[C@@H]1CN(Cc1cccnc1N)C2,18.56
17,CS(=O)(=O)NC[C@H]1OC[C@@H]2CN(Cc3cccnc3)CC[C@@H]21,117.5
18,COc1cc(N2CC[C@@H]3[C@@H](CC2)OCCN3CC2CC2)ncn1,103
19,CC(=O)C1(c2ccccc2)CCN(C(=O)C2CNCCO2)CC1 (stereo not given),2.674
20,CN1CCCCC1c1ccc(-n2ccnc2)nc1 (stereo not given),128
21,CC(C)NC(=O)[C@H]1C[C@H]2NCCO[C@@H]2C1,34.99
22,CC(=O)N1CCC2(CC1)NC(=O)[C@H]1CN(Cc3cccnc3)C[C@H]12,-21.72
23,Cc1[nH]c2c(C)cccc2c1CC(=O)N(C)CCN(C)C.O=C(O)CC(O)(CC(=O)O)C(=O)O,103
24,CCN1CCC2(COCc3cnc(NCC4CC4)nc32)C1.O=C(O)C(F)(F)F (stereo not given),-6.306
25,COc1cccc2c(=O)n(C3CCNCC3)cnc12,0.1861
26,CC(C)c1cc(N2CCCC3(CCN(C)C3)C2)ncn1 (stereo not given),23.89
27,O=C(O)C(F)(F)F.O=C(O)C(F)(F)F.O=C(O)C(F)(F)F.c1ccc(CN2C[C@@H]3CCCO[C@@H]3[C@H](Nc3ccccn3)C2)nc1,-7.621

row,SMILES,Percent Effect [%]
1,CSC1(CNC(=O)NC(C)Cc2cccc(F)c2)CCOCC1 (stereo not given),-4.564
2,CC(C)(O)c1cn(C[C@H]2C[C@@H]3CCN2C[C@@H]3C(=O)N2CCOCC2)nn1,-10.14
3,Cc1cccc(C(=O)N2C[C@@H]3OCCN(C(C)C)[C@@H]3C2)n1,-13.51
4,COc1cc2nc(NCc3ccc(C)nc3)nc(N)c2cc1OC,15.36
5,CC(C)c1nccc([C@H]2C[C@@H]3CCN(Cc4ccoc4)C[C@H]3O2)n1,-1.768
6,CN1CCN(c2ccc(CO)cc2F)CC1,13.78
7,Cc1ccccc1-n1cc(C2=CCN(CCN3CCOCC3)CC2)cn1,-7.999
8,Cc1ccc2nc(C)cc(C(=O)N[C@H]3COC[C@@H]3N3CCOCC3)c2c1,-2.538
9,CCC[C@]12CN3C[C@](C)(CN(C1)C3c1[nH]c(=O)[nH]c(=O)c1C)C2=O (stereo not given in full),118.8
10,N#Cc1ccc(N2CCC(OC3CCOCC3)CC2)cc1Cl,-7.664
11,O=C(c1cccnc1-n1cncn1)N1CCC(Nc2ccccc2)CC1,0.1986
12,Cc1nc(CN2CCC23CCN(C(=O)c2ccncc2)CC3)cs1,-6.735
13,Cc1oc(-c2ccco2)nc1CC(=O)N1CCN(CC(C)(C)O)CC1,-7.111
14,CCOc1ccc(C2SCC(=O)Nc3c2c(=O)[nH]n3C(C)C)cc1 (stereo not given),112
15,Cc1nc(CN2CCO[C@H]3CN(C(=O)c4ccncc4)C[C@H]32)cs1,6.304
16,CCOC(=O)[C@@H]1[C@@H](c2ccccc2)CN2CCNC[C@H]12,118.8
17,CC(Cc1c(F)cccc1F)NC(=O)CN(CC(N)=O)C(C)C (stereo not given),2.304
18,N#Cc1cccc(CN2C[C@@H]3CN(c4ncccn4)C[C@@H]3C2)c1.O=C(O)C(F)(F)F,114.7
19,N#CC1(c2ccccc2)CCN(C(=O)C2CCCN(C(N)=O)C2)CC1 (stereo not given),6.737
20,COc1cc(N2CCN(CC3CC3)c3nc(C)ccc3C2)ncn1,95.93
21,COCCN1CCO[C@@H]2CN(Cc3ccccn3)C[C@@H]2C1.O=C(O)C(F)(F)F.O=C(O)C(F)(F)F.O=C(O)C(F)(F)F,-10.28
22,CCS(=O)(=O)N1CCN(CCOC)c2ncccc2C1,117.1
23,Cc1ncc2c(c1CNC(=O)C1(C)CCCO1)CCNC2 (stereo not given),2.031
24,CNC(=O)CN1CC[C@H]2CN(C(=O)c3ccc(C)nc3)C[C@H]2C1.O=C(O)C(F)(F)F,-24.07
25,Cc1ccc2c(n1)N(CC1CC1)CCN(S(=O)(=O)C1CC1)C2.O=C(O)C(F)(F)F,2.676
26,CCOCC(O)CN1CCN(C(=O)Cc2ccc3c(c2)CCO3)CC1 (stereo not given),-9.69
27,CC(C)c1ocnc1C(=O)N1CCC2(CC1)OCCO2,-1.453

row,SMILES,Percent Effect [%]
1,c1c[nH]c2nc(C3CCNCC3)nc-2c1,118.5
2,Cc1noc(C)c1CN1C[C@@H]2CC(F)(F)C[C@@H]2C1.O=C(O)C(F)(F)F,103.5
3,COCC1CC2(CCN(Cc3ccccn3)CC2)CN1C(C)C (stereo not given),-12.67
4,Cc1cc(C)c(CNc2ncnc3ccsc23)c(=O)[nH]1,1.6
5,CCc1ncc(CN2CCC3(CCCN(CC4CCC4)C3)C2)cn1 (stereo not given),67.34
6,CCNC(=O)c1cn(C(C)(C)C)c2ncccc12,133.4
7,Cc1ccc(C(=O)N2CC[C@H]3[C@H]2CCN3CC2CCOCC2)cn1,4.595
8,COCCNC1(c2ccc(Cl)cc2)CCOCC1,5.533
9,N#Cc1cccc(C(=O)NS(=O)(=O)c2ccc(C#N)c(Cl)c2)c1,-1.961
10,CC(C)(C)c1cn(C[C@H]2CC3CCN2C[C@@H]3C(=O)NC2CC2)nn1 (stereo not given in full),12.02
11,CC(C)c1nc(C2CCCNC2)no1.Cl (stereo not given),-31.86
12,CN1CCN([C@H]2COC[C@@H]3CN(Cc4cccnc4)C[C@@H]32)CC1,3.012
13,COC[C@H]1CC[C@@H]2[C@@H](CCN2Cc2ccco2)O1.O=C(O)C(F)(F)F,137.5
14,CC(C)NC(=O)[C@H]1C[C@@H]2[C@@H](C1)OCCN2Cc1ccccn1.O=C(O)C(F)(F)F.O=C(O)C(F)(F)F,2.364
15,Cl.O=C(C1CC=CC1)N1CCC2(CC1)CNCCO2,-11.15
16,CC(C)(C)CN1CCCC2(CCN(C(=O)c3ccc(O)nc3)C2)C1 (stereo not given),-6.955
17,O=C(O)C(F)(F)F.O=C1[C@@H]2CN(Cc3ccccn3)C[C@H]2CCN1c1cncnc1,16.77
18,Cc1ccnc(CC(C)N(C)Cc2ccc3c(c2)OCCO3)c1 (stereo not given),2.178
19,Cc1ccnc(CC(C)N(C)Cc2ccc3c(c2)CCO3)c1 (stereo not given),8.665
20,CC(C)=CCN1C[C@H]2CC[C@@H]1CN(Cc1cc(=O)[nH]c(=O)[nH]1)C2,7.172
21,CCOCC(O)CN1CCN(C(=O)Cc2ccccc2Cl)CC1 (stereo not given),-8.97
22,O=C(Nc1cccnc1)[C@@H]1C[C@H]2OCC[C@H]2N(Cc2ccsc2)C1.O=C(O)C(F)(F)F.O=C(O)C(F)(F)F,-12.16
23,O=C(c1ccc2c(c1)OCO2)N1CCC(C(=O)O)(c2ccccc2)CC1,117.1
24,C[C@H]1C[C@@H]2CCN(CC3CCOCC3)C[C@H]2O1,-3.08
25,Cc1nc(C2(NCc3cc(C#N)ccc3F)CCCCC2)no1,11.5
26,Cc1noc(C)c1CN1C[C@@H]2CCCO[C@@H]2[C@H](NS(C)(=O)=O)C1.O=C(O)C(F)(F)F,-5.766
